target: Hexose transporter 1 (Plasmodium falciparum) (UniProt O97467); assay: ST_JUDE_LEISH: Cytotoxicity at 2uM final concentration against transgenic Leishmania Mexicana promastigotes LmPfHT that are glucose transport deficient and complemented with the Plasmodium falciparum hexose transporter. Activity is measured by DNA content using SYBR green in vitro; format: functional

Point of comparison: `CC(=O)c1cc(N2CCOCC2)ccc1N`, inhibition 1.08%. Against it:
- CC(C)(C)c1ccc(-c2csc(NC(=O)CC(c3ccccc3)c3ccccc3)n2)cc1 — higher, 1.95%
- CCc1cn2c3c(cc(C(=O)N[C@@H](Cc4ccccc4)[C@H](O)CNCc4ccccc4C)cc13)N(C)S(=O)(=O)CC2 — higher, 2.3%
- COC(=O)c1sc(-c2ccc(Cl)cc2)cc1N(CCCN1CCC(N2CCCCC2)CC1)S(=O)(=O)c1ccc(C)cc1 — higher, 11.2%
- O=C(NCCc1ccccc1F)c1cc(Br)cc(N2CCN(c3ccncc3)CC2)c1 — higher, 2.34%
- Clc1ccc(C=NNc2ccnc3cc(Cl)ccc23)cc1 — lower, 0.11%
- Cc1ccccc1C1CCN(C2CCC(NC(=O)c3ccc(-c4ccccn4)s3)CC2)CC1 (stereo not given) — lower, -2.96%
- Cc1ccccc1OCC(O)CN1CCC(C2CCN(CC(O)COc3ccccc3C)CC2)CC1 (stereo not given) — higher, 2%
- Cc1ccc(NC(=N)Nc2ncccc2OCc2c(F)cccc2Cl)cc1 — higher, 7.97%
- CC(=O)c1cc(N2CCCC2)ccc1N — higher, 2.6%
- COc1cccc2cc(C(=O)N[C@@H](CC(C)C)C(=O)N[C@H](C=NN3CC(=O)NC3=O)CC(C)C)oc12 — higher, 3.84%
- OC(c1cccc2ccccc12)C1CN(CCc2ccccc2)CCC1(O)c1ccccc1 (stereo not given) — higher, 11.8%
- CN1CCN(c2cc3c(cc2Cl)CCN3C(=O)Nc2ccc(NC(=O)c3ccc(C(F)(F)F)cc3)cc2)CC1 — higher, 8.45%
- COc1cc(C(=O)NC2CC(C)(C)NC(C)(C)C2)ccc1-c1cc2cc(Cl)c(Cl)cc2[nH]1 — lower, -0.26%
- O=[N+]([O-])c1cccc(-c2nc(-c3ccc(Br)cc3)[nH]c2-c2ccc(Br)cc2)c1 — higher, 4.88%
- CCn1c(-c2nonc2N)nc2c(-c3ccc(CO)o3)ncc(OCCCN)c21 — higher, 3.21%
- CCCn1cc2c(ccc3nc(N)nc(N)c32)n1 — lower, 0.8%
- NCc1cccc(-c2cccc(CNC3CCN(Cc4ccccc4)CC3)c2)c1 — higher, 5.41%
- CCCCCCN1CCCN(Cc2cccc(C(=O)Nc3ccc(C(C)(C)C)cc3)c2)CC1 — lower, 0.8%
- Cc1cc(NCCc2ccccc2)nc(N/C(=N/CC(=O)OC(C)(C)C)Nc2ccc(C(F)(F)F)cc2)n1 — lower, 0.44%
- FC(F)(F)c1cccc(Nc2nc3ccccc3nc2Nc2cccc(C(F)(F)F)c2)c1 — lower, 0.5%
- O=C(CSc1nc2ccccc2c(=O)n1C1CC1)Nc1cc(C(F)(F)F)ccc1Cl — lower, -2.91%
- CCN(CC)CCNC(=O)c1ccc(N/C=C2\C(=O)Nc3ccc(S(=O)(=O)Cc4c(Cl)cccc4Cl)cc32)cc1 — lower, -0.63%
- C[C@H](NC(=O)c1c(CN2CCC(NC(=O)CC(C)(C)C)CC2)c(-c2cccs2)nc2ccccc12)C1CCCCC1 — higher, 1.16%
- N=C(N)Nc1nc(-c2ccc(NC(=N)N3CCC[C@H]3CN3CCCC3)cc2)cs1 — lower, -0.2%
- CCn1cc(C=C2Oc3c(ccc(O)c3CN3CCCCC3C)C2=O)c2ccccc21 (stereo not given) — higher, 5.13%
- CCCNC(=O)c1cncc(-c2ccc(CNC(CC)c3ccccc3)cc2)c1 (stereo not given) — lower, 0.28%
- O=C(NCCc1ccccc1)N(Cc1ccccc1-c1cccc(CNC2CCCC2)c1)C1CCN(Cc2ccccc2)CC1 — higher, 4.49%
- CN(C)C(CNC(=O)c1cc(-c2ccncc2)c(-c2ccc(NC(=O)Nc3ccccc3)cc2)o1)c1ccccc1 (stereo not given) — lower, -0.15%
- O=c1cc(NCCCNCc2ccc(Cl)c(Cl)c2)[nH]c2ccc(Oc3ccccc3)cc12 — lower, -1.42%
- CC1CCCCC1N(C)C1CCN(CCCNC(=O)C=Cc2ccccc2Cl)CC1 (stereo not given) — lower, -0.24%
- CCN(CC)CC(O)CNc1c2ccc([N+](=O)[O-])cc2nc2cc(OC)c(OC)cc12 (stereo not given) — higher, 71.7%
- COc1ccc(C(C(=O)NC2CCN(C[C@H](O)c3ccnc4ccc(OC)cc34)CC2)N2CCN(c3ccc([N+](=O)[O-])cc3)CC2)cc1 (stereo not given in full) — higher, 1.79%
- Cc1nnsc1C(=O)Nc1cccc(-c2ccc(-c3nc4ccccc4[nH]3)cc2)c1 — higher, 9.93%
- N#Cc1ccc(C2CCN(CC[C@H](N)Cc3ccc(Cl)s3)CC2)cc1 — higher, 10.7%
- COc1ccc2nc(Nc3nc4cnccc4[nH]3)sc2c1 — higher, 4.93%
- CNCC(C)(C)c1nc(-c2ccc(Cl)c(O)c2)c(-c2ccncc2)[nH]1 — lower, -1.37%
- CC(C)(C)c1ccc(CN2CCCCC(NC(=O)c3cc(-c4cccc(F)c4)cs3)C2)cc1 (stereo not given) — lower, -3.63%
- COc1ccc(C2NCCc3c2[nH]c2ccccc32)cc1CN1CCN(c2ccc(F)cc2)CC1 (stereo not given) — lower, 0.27%
- Cc1[nH]c(C)c(-c2ccc(-c3ccccc3)nc2)c(=O)c1Br — lower, 0.36%

target: Glucose transporter (Leishmania mexicana) (UniProt O61059); assay: ST_JUDE_LEISH: Cytotoxicity at 2uM final concentration against transgenic Leishmania Mexicana promastigotes LmGT2 that are glucose transport deficient and complemented with the L. Mexicana glucose transporter 2. Activity is measured by DNA content using SYBR green in vitro; format: functional

Point of comparison: `O=[N+]([O-])c1cccc(-c2nc(-c3ccc(Br)cc3)[nH]c2-c2ccc(Br)cc2)c1`, inhibition 1.57%. Against it:
- CC(C)(C)c1ccc(-c2csc(NC(=O)CC(c3ccccc3)c3ccccc3)n2)cc1 — higher, 2.07%
- CCc1cn2c3c(cc(C(=O)N[C@@H](Cc4ccccc4)[C@H](O)CNCc4ccccc4C)cc13)N(C)S(=O)(=O)CC2 — higher, 1.96%
- COC(=O)c1sc(-c2ccc(Cl)cc2)cc1N(CCCN1CCC(N2CCCCC2)CC1)S(=O)(=O)c1ccc(C)cc1 — higher, 9.1%
- O=C(NCCc1ccccc1F)c1cc(Br)cc(N2CCN(c3ccncc3)CC2)c1 — lower, -0.08%
- Clc1ccc(C=NNc2ccnc3cc(Cl)ccc23)cc1 — lower, -0.42%
- Cc1ccccc1C1CCN(C2CCC(NC(=O)c3ccc(-c4ccccn4)s3)CC2)CC1 (stereo not given) — lower, -1.37%
- Cc1ccccc1OCC(O)CN1CCC(C2CCN(CC(O)COc3ccccc3C)CC2)CC1 (stereo not given) — higher, 2.28%
- Cc1ccc(NC(=N)Nc2ncccc2OCc2c(F)cccc2Cl)cc1 — higher, 5.56%
- CC(=O)c1cc(N2CCCC2)ccc1N — higher, 2.09%
- COc1cccc2cc(C(=O)N[C@@H](CC(C)C)C(=O)N[C@H](C=NN3CC(=O)NC3=O)CC(C)C)oc12 — higher, 2.23%
- OC(c1cccc2ccccc12)C1CN(CCc2ccccc2)CCC1(O)c1ccccc1 (stereo not given) — higher, 3.51%
- CN1CCN(c2cc3c(cc2Cl)CCN3C(=O)Nc2ccc(NC(=O)c3ccc(C(F)(F)F)cc3)cc2)CC1 — higher, 1.98%
- COc1cc(C(=O)NC2CC(C)(C)NC(C)(C)C2)ccc1-c1cc2cc(Cl)c(Cl)cc2[nH]1 — higher, 2.02%
- CCn1c(-c2nonc2N)nc2c(-c3ccc(CO)o3)ncc(OCCCN)c21 — higher, 5.17%
- CCCn1cc2c(ccc3nc(N)nc(N)c32)n1 — lower, 0.23%
- NCc1cccc(-c2cccc(CNC3CCN(Cc4ccccc4)CC3)c2)c1 — lower, -0.37%
- CCCCCCN1CCCN(Cc2cccc(C(=O)Nc3ccc(C(C)(C)C)cc3)c2)CC1 — lower, 0.65%
- CC(=O)c1cc(N2CCOCC2)ccc1N — higher, 2.38%
- Cc1cc(NCCc2ccccc2)nc(N/C(=N/CC(=O)OC(C)(C)C)Nc2ccc(C(F)(F)F)cc2)n1 — higher, 2.34%
- FC(F)(F)c1cccc(Nc2nc3ccccc3nc2Nc2cccc(C(F)(F)F)c2)c1 — lower, 0.85%
- O=C(CSc1nc2ccccc2c(=O)n1C1CC1)Nc1cc(C(F)(F)F)ccc1Cl — higher, 2.43%
- CCN(CC)CCNC(=O)c1ccc(N/C=C2\C(=O)Nc3ccc(S(=O)(=O)Cc4c(Cl)cccc4Cl)cc32)cc1 — lower, -1.08%
- C[C@H](NC(=O)c1c(CN2CCC(NC(=O)CC(C)(C)C)CC2)c(-c2cccs2)nc2ccccc12)C1CCCCC1 — lower, 0.4%
- N=C(N)Nc1nc(-c2ccc(NC(=N)N3CCC[C@H]3CN3CCCC3)cc2)cs1 — lower, -0.7%
- CCn1cc(C=C2Oc3c(ccc(O)c3CN3CCCCC3C)C2=O)c2ccccc21 (stereo not given) — higher, 3.81%
- CCCNC(=O)c1cncc(-c2ccc(CNC(CC)c3ccccc3)cc2)c1 (stereo not given) — lower, -0.14%
- O=C(NCCc1ccccc1)N(Cc1ccccc1-c1cccc(CNC2CCCC2)c1)C1CCN(Cc2ccccc2)CC1 — higher, 6.22%
- CN(C)C(CNC(=O)c1cc(-c2ccncc2)c(-c2ccc(NC(=O)Nc3ccccc3)cc2)o1)c1ccccc1 (stereo not given) — lower, -0.82%
- O=c1cc(NCCCNCc2ccc(Cl)c(Cl)c2)[nH]c2ccc(Oc3ccccc3)cc12 — lower, -0.72%
- CC1CCCCC1N(C)C1CCN(CCCNC(=O)C=Cc2ccccc2Cl)CC1 (stereo not given) — lower, -0.58%
- CCN(CC)CC(O)CNc1c2ccc([N+](=O)[O-])cc2nc2cc(OC)c(OC)cc12 (stereo not given) — higher, 42%
- COc1ccc(C(C(=O)NC2CCN(C[C@H](O)c3ccnc4ccc(OC)cc34)CC2)N2CCN(c3ccc([N+](=O)[O-])cc3)CC2)cc1 (stereo not given in full) — higher, 2.85%
- Cc1nnsc1C(=O)Nc1cccc(-c2ccc(-c3nc4ccccc4[nH]3)cc2)c1 — higher, 4.11%
- N#Cc1ccc(C2CCN(CC[C@H](N)Cc3ccc(Cl)s3)CC2)cc1 — higher, 15.8%
- COc1ccc2nc(Nc3nc4cnccc4[nH]3)sc2c1 — higher, 5.34%
- CNCC(C)(C)c1nc(-c2ccc(Cl)c(O)c2)c(-c2ccncc2)[nH]1 — lower, -3.28%
- CC(C)(C)c1ccc(CN2CCCCC(NC(=O)c3cc(-c4cccc(F)c4)cs3)C2)cc1 (stereo not given) — lower, -0.11%
- COc1ccc(C2NCCc3c2[nH]c2ccccc32)cc1CN1CCN(c2ccc(F)cc2)CC1 (stereo not given) — lower, 0.15%
- Cc1[nH]c(C)c(-c2ccc(-c3ccccc3)nc2)c(=O)c1Br — lower, 0.2%
